Lmaj promast: Leishmania major promastigote growth inhibition; Leishmania major promastigotes, resazurin fluorescence viability; inhibition, % at 10 µM; 200,000 compounds, 9% hits; AID 1063; in the data active = inhibition above about 50%;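 also: promastigotes grown with compound for 44 hours at 28 °C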
Insulin prom inh: TRM-6 insulin promoter activity inhibition. TRM-6 cells (human fetal islet line), insulin promoter-eGFP reporter, imaging; reporter expression induced with tamoxifen. 130,000 compounds, 0.9% hits. inhibition, % at 2 µM;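 active = inhibition above the mean plus 3 SD, with well images judged a real hit on visual review, cut at about 60% in these data, passing the limit was not always enough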
PTEN del growth: PTEN-deleted cell growth suppression; HCT116 PTEN-null viability, CellTiter-Glo, 60 h; stronger effect = lower value; viability, % at 10 µM; 140,000 compounds, 1.2% hits;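 active = viability at or below a set limit, 4 SD under the median of all tested compounds, cut at about 3.7% in these data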;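 also: PTEN knockout HCT116 line with beta catenin targeted HCT116 as companion control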
p97 ATPase inh: inhibitors of human p97 ATPase; 220,000 compounds, 0.42% hits; recombinant p97 ATPase, Kinase-Glo ATP luminescence, 3 h; inhibition, % at 8 µM; AID 1481; P55072; in the data active = inhibition above about 15%;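 also: 0% = DMSO vehicle and 100% = wells lacking enzyme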
bCat KO growth: beta-catenin-lacking colon tumor cell growth suppression. viability, % at 10 µM. HCT116 beta-catenin knockout viability, CellTiter-Glo, 60 h; stronger effect = lower value. 140,000 compounds, 1.5% hits. AID 818;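 active = viability at or under a set limit, the compound median less 4 SD, cut at about 6% in these data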;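 also: 0% = Hyamine 1622 control at 20 µM and 100% = untreated cell control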
ROMK mod: modulators of human ROMK potassium channel | P48048 | Tet-inducible ROMK, thallium flux fluorescence; actives lie on both sides | B-score at 10 µM | 130,000 compounds, 2% hits | AID 1918;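 active = signal ratio slope over the read window, or its plate-corrected B-score, at least 3 SD from the plate mean, either direction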;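 also: B-score of the F/F0 ratio slope over 7 to 12 s after thallium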
* hit, by the source's call. Most compounds without a hit are left out; they make up all but 10% or so of the library.

For COC(=O)c1nc2n(n1)C(c1cc(OC)ccc1OC)C(C(=O)OC1CCCCC1)=C(C)N2 (centres undefined) the results were Lmaj promast 41, PTEN del growth 63, p97 ATPase inh 1 and bCat KO growth 54.
COc1cc([N+](=O)[O-])ccc1NC(=O)CSc1nc2ccccc2n1-c1ccccc1 was read as Lmaj promast 92*, Insulin prom inh -7, PTEN del growth 86, p97 ATPase inh 0, bCat KO growth 81 and ROMK mod -0.22.
`CCCS(=O)(=O)c1nc(S(=O)(=O)c2ccc(C)cc2)c(NCc2ccc3c(c2)OCO3)s1` gave Lmaj promast 62*, Insulin prom inh 23, PTEN del growth 87, p97 ATPase inh 6 and bCat KO growth 90.
For O=C(c1cc(=O)[nH]c2ccccc12)N1CCN(c2ccccc2)CC1 the results were p97 ATPase inh 6.
For Cc1c(CN2CCC(CO)(Cc3cccc(C(F)(F)F)c3)CC2)c2ccccc2n1C the results were Lmaj promast 87*, p97 ATPase inh 0 and ROMK mod -1.4.
Screening COc1cc(C(=O)N/N=C/c2sc(N3CCOCC3)nc2-c2ccccc2)cc(OC)c1OC returned Lmaj promast 9, p97 ATPase inh 3 and ROMK mod 0.6.
Cc1ccc(/C=C/C(=O)c2cc(Br)ccc2OC(=O)c2ccco2)cc1 was read as Lmaj promast 87*, Insulin prom inh -30, PTEN del growth 53, p97 ATPase inh 3 and bCat KO growth 54.
Screening CN(C)CCCNS(=O)(=O)c1ccc(N2CCC(c3ccc(Cl)cc3)=N2)cc1 returned Lmaj promast 100*, Insulin prom inh 54, PTEN del growth 1.1*, p97 ATPase inh 1, bCat KO growth 1.2* and ROMK mod -2.6.
`O=C(NC1CC2CCCC(C1)N2C(=O)Nc1ccc(Cl)c(C(F)(F)F)c1)C1CC1` (centres undefined) gave Lmaj promast 5, Insulin prom inh 3, PTEN del growth 79, p97 ATPase inh 1 and bCat KO growth 78.
COc1cc(CN2CC(=O)N(c3ccc(C)c(C)c3)C2=S)cc(OC)c1OC was read as Lmaj promast 94*, Insulin prom inh 14, PTEN del growth 78, p97 ATPase inh 7, bCat KO growth 84 and ROMK mod 0.15.
For CN1CCC(N(C)CC(=O)Nc2ccc3c(c2)OC(F)(F)O3)CC1 the results were p97 ATPase inh 7.
For Clc1cccc(Cl)c1NC1=NCCN1 the results were p97 ATPase inh 6.
`N#CC1=C(N)Nc2nc3ccccc3n2C1c1ccc(Cl)cc1` (centres undefined) gave Lmaj promast 77*, Insulin prom inh 22, PTEN del growth 83, p97 ATPase inh 1 and bCat KO growth 89.
COc1ccc(C(CNC(=O)c2oc3ccc(Br)cc3c2C)N2CCCCC2)cc1 (centres undefined) was read as Lmaj promast 60*, Insulin prom inh -36, p97 ATPase inh 3 and ROMK mod -1.8.
Screening O=C(CSc1nnc(-c2ccc(O)cc2)n1Cc1ccco1)N1CCc2ccccc2C1 returned Lmaj promast -8, PTEN del growth 93, p97 ATPase inh 1 and bCat KO growth 97.
For CCOC(=O)c1sc(NC(=O)c2ccc(Cl)s2)cc1C the results were Lmaj promast -8, PTEN del growth 96, p97 ATPase inh 4 and bCat KO growth 90.
Cc1onc(NC(=O)c2ccc(Cl)cc2Cl)c1Br was read as Lmaj promast 3, p97 ATPase inh 1 and ROMK mod -0.96.
Screening Cc1ccc(-c2cc(C(=O)N/N=C/c3c(C)nn(C)c3C)c3ccccc3n2)c(C)c1 returned Lmaj promast 100*, Insulin prom inh 0, PTEN del growth 106, p97 ATPase inh 3, bCat KO growth 95 and ROMK mod 1.2.
Screening O=C(N=Nc1c(O)n(Cc2ccccc2)c2ccccc12)c1cc2ccccc2cc1O returned Lmaj promast 9, PTEN del growth 1.5*, p97 ATPase inh 4 and bCat KO growth 1.7*.
`Cc1ccc(NC(=O)c2cc(S(=O)(=O)c3ccccc3)ccc2Cl)cc1` gave Lmaj promast 34, Insulin prom inh 6, PTEN del growth 45, p97 ATPase inh -2, bCat KO growth 33 and ROMK mod -0.075.
`Cc1ccc(C)c(Cn2c(C)nc3c(sc(=S)n3-c3ccccc3)c2=O)c1` gave Lmaj promast 2, Insulin prom inh -31, p97 ATPase inh -2 and ROMK mod 1.6.
For CC(=O)C1=C(C)NC(SCC(=O)c2ccc(Cl)cc2Cl)=C(C#N)C1c1ccco1 (centres undefined) the results were Lmaj promast 61*, Insulin prom inh 7, PTEN del growth 50, p97 ATPase inh 3, bCat KO growth 61 and ROMK mod -0.15.
For O=C(NCc1ccncc1)C(=O)NCC(c1ccco1)N1CCN(c2ccccc2)CC1 (centres undefined) the results were Lmaj promast 4, p97 ATPase inh 3 and ROMK mod 1.1.
`Cc1cc(C)n(-c2nc(SCCN(C)C)c3c4c(sc3n2)CCCC4)n1` gave Lmaj promast 100*, Insulin prom inh -41, PTEN del growth 2.0*, p97 ATPase inh -6 and bCat KO growth 3.0*.
For CCOC(=O)c1oc2ccc(S(=O)(=O)n3nc(-c4ccc(Cl)cc4)cc3N)cc2c1C the results were Lmaj promast 98*, PTEN del growth 17, p97 ATPase inh 3 and bCat KO growth 23.
S=C1N(c2ccccc2)C(c2ccc(Br)cc2)N2CCCN12 (centres undefined) was read as p97 ATPase inh -13.
For COc1ccccc1OCCn1cc(/C=C(\C#N)C(=O)NCc2ccco2)c2ccccc21 the results were Lmaj promast 53*, Insulin prom inh -17, PTEN del growth 86, p97 ATPase inh 7 and bCat KO growth 80.
`CCN(CC)C(C)C#CCC(c1ccccc1)c1ccccc1` (centres undefined) gave p97 ATPase inh -5.
Screening CN1CCN(C(=S)Nc2ccc(Cl)c(Cl)c2)CC1 returned Lmaj promast 67*, Insulin prom inh -171, PTEN del growth 92, p97 ATPase inh -3, bCat KO growth 97 and ROMK mod -0.81.
Screening CN1CCN(C2=C(Cl)C(=O)N(CCc3ccccc3)C2=O)CC1 returned Lmaj promast 93*, Insulin prom inh 62, PTEN del growth 90, p97 ATPase inh 0, bCat KO growth 100 and ROMK mod -0.49.
O=C(Nc1nnc(CSCc2ccccc2F)s1)c1cccc([N+](=O)[O-])c1 was read as Lmaj promast 95*, Insulin prom inh 7, PTEN del growth 92, p97 ATPase inh -1, bCat KO growth 84 and ROMK mod 0.43.
